These results are taken from PubChem BioAssay (NCATS).

Results filed as inconclusive are left out. Calls of active or inactive are those of the source. Unless noted, the call rests on the fitted dose curve; in most records, active means well fitted curve in the direction sought with a large enough effect; inconclusive means small, poorly fitted or top-dose-only effect, or another doubt; inactive means no such curve, though single readings can be large; an effect the other way counts as inactive or inconclusive.

Experiment [1] concerns the target Cytochrome P450 3A4 (Homo sapiens) (UniProt P08684). The experiment in a line: qHTS Assay for Inhibitors and Substrates of Cytochrome P450 3A4 (AID 884). Further: nearly all actives have a fitted effect of over 50% in size. Further: potency means the concentration at half of the fitted maximal effect. On activity change, negative = inhibition: on the % scale 0 is the no-effect control and ±100 the full control effect. Summed up: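 Luminescent readout of luciferin produced by CYP3A4 (20 nM) dealkylation of Luciferin-PPXE, 25 uM (its KM). NADPH-driven reaction ran 60 min at RT after 10 min compound preincubation; data scaled to 57 uM ketoconazole as 100% inhibition.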
(In general: qHTS replaces the single test concentration by a dilution series.)

The target is the same in experiment [2]. The experiment in a line: qHTS Assay for Activators of Cytochrome P450 3A4 (AID 885). Further: nearly all actives have a fitted effect of over 65% in size. Summed up: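 Human CYP3A4 dealkylates Luciferin-PPXE to luciferin, which luciferase detection converts to light. Substrate was at its KM (25uM), buffer 200mM KPO4, reaction 60 min at RT.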
Experiment [3] in a line: Confirmation and Secondary Assay for Modulators of Hemoglobin Beta Chain Splicing at IVS2 654 locus (AID 910).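 Further: HeLa cells stably carrying EGFP split by mutant beta-globin IVS2-654 intron; % of control where 0% means no effect.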 The gist of the method: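 HeLa cells stably expressing EGFP interrupted by β-globin IVS2-654 intron, seeded overnight in Opti-MEM/2% FCS, then treated 2 days at 37 °C. Restored splicing read as total peak GFP intensity per well by laser scanning cytometry (488 nm excitation, 500–520 nm emission); 500 nM antisense PNA as control.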

A short description of experiment [4]: Confirmation and Secondary Assay for Modulators of Hemoglobin Beta Chain Splicing at IVS2 705 locus (AID 930).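 Further: HeLa cells stably expressing the EGFP-705 splicing reporter; GFP fluorescence per well restored by corrected splicing of the IVS2-705 intron in EGFP; % of control where 0% means no effect.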 The gist of the method: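 HeLa EGFP-705 reporter; 500 cells/well, o/n 37C 5% CO2; cpd 2 d; 488 ex/500-520 em laser scan; total peak GFP intensity/well. Ref: 500 nM […] antisense PNA.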
A short description of experiment [5]: qHTS Assay for Lipid Storage Modulators (AID 1519; calls by dose curve; on activity change, negative = inhibition: on the % scale 0 is the no-effect control and ±100 the full control effect). Particulars: Drosophila S3 cells, BODIPY lipid droplet/cell ratio, laser cytometry, cells loaded with oleic acid; for activity change, negative = inhibition: at 57.5 µM (top of the series). Summed up: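 Cells seeded at 5,000 per well were treated with compounds over a concentration series and loaded with oleic acid (400 uM, as added). Lipid droplet fluorescence (488 nm excitation, 500-530 nm channel) was read by laser-scanning cytometry and normalized to 20 uM Triacsin C.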

Experiment [6] deals with Ubiquitin carboxyl-terminal hydrolase 1 (Homo sapiens) (UniProt O94782). The experiment in a line: Inhibitors of USP1/UAF1: Pilot qHTS (AID 504865).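 Further: rhodamine fluorescence freed from ubiquitin-rhodamine substrate followed over time; top concentration of the series differs between compounds; on the % scale 0 is the no-effect control and ±100 the full control effect; nearly all actives have a fitted effect of over 35% in size.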 The gist of the method: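 USP1/UAF1 complex (1nM) preincubated with compound 15 min at room temperature, then Ub-Rho substrate (150nM final) added. Fluorescence read kinetically at 480/540 nm, 6 reads every 60 seconds. Buffer: 50mM HEPES pH 7.8, 0.5mM EDTA, 0.1 mg/ml BSA, 1mM TCEP, 0.01% Tween-20.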

Where [7] appears, read: measured here: cell count channel max response.
Where [8] appears, read: measured here: lipid channel max response.

Chain of Cytochrome P450 3A4 (Homo sapiens) (P08684 whole entry, looked up): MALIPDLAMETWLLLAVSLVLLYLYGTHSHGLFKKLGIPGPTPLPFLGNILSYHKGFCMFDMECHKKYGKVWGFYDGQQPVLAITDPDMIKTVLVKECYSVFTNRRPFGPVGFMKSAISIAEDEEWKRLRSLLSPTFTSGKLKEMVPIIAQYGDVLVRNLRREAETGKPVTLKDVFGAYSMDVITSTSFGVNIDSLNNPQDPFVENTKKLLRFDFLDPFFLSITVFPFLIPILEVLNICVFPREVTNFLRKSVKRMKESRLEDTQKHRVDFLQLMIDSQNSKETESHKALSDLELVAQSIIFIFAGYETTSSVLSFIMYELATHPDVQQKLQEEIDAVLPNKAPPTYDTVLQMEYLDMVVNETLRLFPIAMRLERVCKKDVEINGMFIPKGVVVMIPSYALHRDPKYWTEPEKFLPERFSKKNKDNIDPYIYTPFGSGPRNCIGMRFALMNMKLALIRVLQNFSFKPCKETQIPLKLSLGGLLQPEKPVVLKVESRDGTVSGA
Chain of Ubiquitin carboxyl-terminal hydrolase 1 (Homo sapiens) (O94782 whole entry, looked up): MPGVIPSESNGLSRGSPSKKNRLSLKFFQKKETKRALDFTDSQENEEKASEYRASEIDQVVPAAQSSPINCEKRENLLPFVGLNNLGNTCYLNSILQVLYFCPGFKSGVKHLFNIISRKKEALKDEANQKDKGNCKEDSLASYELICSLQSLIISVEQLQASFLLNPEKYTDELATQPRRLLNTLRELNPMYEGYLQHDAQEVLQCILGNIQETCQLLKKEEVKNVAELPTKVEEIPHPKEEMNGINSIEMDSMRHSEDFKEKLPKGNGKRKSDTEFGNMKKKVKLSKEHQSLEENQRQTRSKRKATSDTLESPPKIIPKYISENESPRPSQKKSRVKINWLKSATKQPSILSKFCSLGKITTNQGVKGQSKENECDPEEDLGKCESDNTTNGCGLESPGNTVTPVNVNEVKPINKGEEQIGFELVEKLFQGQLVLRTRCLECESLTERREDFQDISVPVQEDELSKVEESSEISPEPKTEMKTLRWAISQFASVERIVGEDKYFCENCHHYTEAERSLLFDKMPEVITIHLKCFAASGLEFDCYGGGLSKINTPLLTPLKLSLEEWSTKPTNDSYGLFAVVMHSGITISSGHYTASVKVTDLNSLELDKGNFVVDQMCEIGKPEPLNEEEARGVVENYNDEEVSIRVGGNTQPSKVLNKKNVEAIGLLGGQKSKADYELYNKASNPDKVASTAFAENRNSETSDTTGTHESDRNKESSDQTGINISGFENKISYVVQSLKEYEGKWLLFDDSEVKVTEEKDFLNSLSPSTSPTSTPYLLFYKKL

Consider `CCOC(=O)c1c(C)cc(O)cc1O`, for which the Potency in experiment [1] is 25.1 µM (active). The Potency result in experiment [2], in experiment [3], in experiment [4] and in experiment [6] was “inactive” in each case. In addition, the activity change, negative = inhibition in experiment [5] is 13% (inactive). In addition, the max response in experiment [5] (setting [7]) is -2.16%; in experiment [5] (setting [8]), 14.3%.

In the case of `CCOC(=O)C(=O)C1(C(=O)OCC)Oc2cc(OC)cc(OC)c2C(=O)C1c1ccccc1` (stereo unspecified), the Potency entry in experiment [1], in experiment [3], in experiment [4] and in experiment [6] was “inactive” in each case. Moreover, the activity change, negative = inhibition in experiment [5] was 5.57% (inactive). In addition, the max response was 9.96% in experiment [5] (setting [7]) and 15% in experiment [5] (setting [8]).

Regarding `C=CCSCC=C`, the Potency entry in experiment [1], in experiment [3], in experiment [4] and in experiment [6] was “inactive” throughout. The activity change, negative = inhibition in experiment [5] is 6.16% (inactive). Further, the max response in experiment [5] (setting [7]) was -10.4%; in experiment [5] (setting [8]), -1.96%.

On to `CN(C)C1C(=O)C(C(N)=O)=C(O)[C@@]2(O)C(=O)C3=C(O)c4c(O)ccc(Cl)c4C(O)[C@H]3C[C@@H]12` (stereo partly specified), for which the Potency entry in experiment [1], in experiment [3], in experiment [4] and in experiment [6] was “inactive” in each case. The activity change, negative = inhibition in experiment [5] is 5.54% (inactive). In addition, the max response came out at 25.6% in experiment [5] (setting [7]) and 35.5% in experiment [5] (setting [8]).

With `O=C(O)C(O)[C@@](O)(Cc1ccc(O)cc1)C(=O)O` (stereo partly specified), the Potency result in experiment [1], in experiment [3], in experiment [4] and in experiment [6] was “inactive” throughout. Also, the activity change, negative = inhibition in experiment [5] is 5.41% (inactive). The max response in experiment [5] (setting [7]) was 10.8%; in experiment [5] (setting [8]), 18.1%.

On to `CC1(C)OC2C(CO)OC(n3cnc4c(=O)[nH]c(N)nc43)C2O1` (stereo unspecified), for which the Potency entry in experiment [1], in experiment [3], in experiment [4] and in experiment [6] was “inactive” throughout. In experiment [5], the activity change, negative = inhibition is 4.01% (inactive). Also, the max response in experiment [5] (setting [7]) amounted to 24%; in experiment [5] (setting [8]) it was 28%.

As for `CC(=O)/C(=C\c1ccccc1)CC(=O)O`, the Potency result in experiment [1], in experiment [3], in experiment [4] and in experiment [6] was “inactive” throughout. For the same compound, the activity change, negative = inhibition in experiment [5] was 9.42% (inactive). The max response in experiment [5] (setting [7]) stood at 12.7%; in experiment [5] (setting [8]) it was 23.6%.

As for `COC(=O)Oc1ccccc1C(=O)O`, the Potency result in experiment [1], in experiment [3], in experiment [4] and in experiment [6] was “inactive” in each case. Besides, the activity change, negative = inhibition in experiment [5] was 5.3% (inactive). Besides, the max response is 15.1% in experiment [5] (setting [7]) and 21.1% in experiment [5] (setting [8]).

With `O=C(O)C1(O)CC(O)C(O)C(O)C1` (stereo unspecified), the Potency result in experiment [1], in experiment [3], in experiment [4] and in experiment [6] was “inactive” in each case. For the same compound, in experiment [5], the activity change, negative = inhibition was 2.66% (inactive). Further, the values for the max response in experiment [5] (setting [7]) and in experiment [5] (setting [8]) were 9.62% and 14.4%, respectively.

Turning to `COC1C(O)C(CO)OC1n1c(Br)nc2c(=O)[nH]c(N)nc21` (stereo unspecified), the Potency entry in experiment [1], in experiment [3], in experiment [4] and in experiment [6] was “inactive” each time. The activity change, negative = inhibition in experiment [5] was 1.73% (inactive). Also, the values for the max response in experiment [5] (setting [7]) and in experiment [5] (setting [8]) were 0.309% and 3.63%, respectively.

Consider `NCC1OC(OC2C(N)CC(N)[C@@H](O)[C@@H]2OC2O[C@H](CO)[C@@H](O[C@@H]3OC(CN)C(O)C(O)C3N)C2O)C(N)C(O)C1O` (stereo partly specified), for which the Potency entry in experiment [1], in experiment [3], in experiment [4] and in experiment [6] was “inactive” in each case. Besides, in experiment [5], the activity change, negative = inhibition was 9.63% (inactive). Moreover, the max response in experiment [5] (setting [7]) is 15.6%; in experiment [5] (setting [8]), 30%.

As for `Nc1nc2[nH]c(=O)c(=O)[nH]c2c(=O)[nH]1`, the Potency entry in experiment [1], in experiment [3], in experiment [4] and in experiment [6] was “inactive” in each case. Besides, the activity change, negative = inhibition in experiment [5] was 4.12% (inactive). Besides, the max response in experiment [5] (setting [7]) stood at 1.82%; in experiment [5] (setting [8]), 6.32%.

In the case of `CC1(C)CC[C@]2(C)CC[C@@]3(C)C(=CCC4[C@@]5(C)CCC(O)C(C)(C)C5CC[C@@]43C)C2C1` (stereo partly specified), the Potency result in experiment [1], in experiment [3], in experiment [4] and in experiment [6] was “inactive” throughout. In addition, in experiment [5], the activity change, negative = inhibition is 3.54% (inactive). In addition, the results for the max response in experiment [5] (setting [7]) and in experiment [5] (setting [8]) were 18% and 24.3%, respectively.

In the case of `NCCC(=O)N[C@H](Cc1cnc[nH]1)C(=O)O`, the Potency entry in experiment [1], in experiment [3], in experiment [4] and in experiment [6] was “inactive” throughout. In experiment [5], the activity change, negative = inhibition was 4.17% (inactive). The max response in experiment [5] (setting [7]) is 11.4%; in experiment [5] (setting [8]), 10.9%.

With `CC(=O)C1CCC2C3CC=C4CC(O)CC[C@@]4(C)C3CC[C@]12C` (stereo partly specified), the Potency result in experiment [1], in experiment [3], in experiment [4] and in experiment [6] was “inactive” each time. Also, the activity change, negative = inhibition in experiment [5] is 2.94% (inactive). Also, the figures for the max response in experiment [5] (setting [7]) and in experiment [5] (setting [8]) were 11.3% and 18.4%, respectively.

For `CO[C@]1(NC(=O)C(C(=O)O)c2ccc(O)cc2)C(=O)N2C(C(=O)O)=C(CSc3nnnn3C)COC21` (stereo partly specified), the Potency entry in experiment [1], in experiment [3], in experiment [4] and in experiment [6] was “inactive” throughout. In addition, in experiment [5], the activity change, negative = inhibition was 9.58% (inactive). For the same compound, the max response in experiment [5] (setting [7]) was found to be 18.1%; in experiment [5] (setting [8]), 35.5%.

Turning to `C=C(C)C1CC[C@]2(CO)CC[C@@]3(C)[C@H](CCC4[C@@]5(C)CCC(O)C(C)(C)C5CC[C@@]43C)C12` (stereo partly specified), the Potency result in experiment [1], in experiment [3], in experiment [4] and in experiment [6] was “inactive” each time. Besides, in experiment [5], the activity change, negative = inhibition is -2.93% (inactive). The results for the max response in experiment [5] (setting [7]) and in experiment [5] (setting [8]) were -9.58% and -12.7%, respectively.

`COc1ccc(CCC(=O)c2c(O)cc(OC3OC(CO)C(O)C(O)C3O[C@@H]3OC(C)C(O)C(O)C3O)cc2O)cc1O` (stereo partly specified): the Potency result in experiment [1], in experiment [3], in experiment [4] and in experiment [6] was “inactive” in each case. For the same compound, the activity change, negative = inhibition in experiment [5] was 7.07% (inactive). For the same compound, the max response was found to be 3.74% in experiment [5] (setting [7]) and 14.6% in experiment [5] (setting [8]).

On to `O=c1ccn(C2OC(COP(=O)(O)OP(=O)(O)OP(=O)(O)O)C(O)C2O)c(=O)[nH]1` (stereo unspecified), for which the Potency entry in experiment [1], in experiment [3], in experiment [4] and in experiment [6] was “inactive” in each case. In experiment [5], the activity change, negative = inhibition is 6.49% (inactive). For the same compound, the values for the max response in experiment [5] (setting [7]) and in experiment [5] (setting [8]) were 21.5% and 29.6%, respectively.

`CCC(/C=C/C(C)C1CCC2C3CCC4=CC(=O)CC[C@@]4(C)C3CC[C@@]12C)C(C)C` (stereo partly specified): the Potency result in experiment [1], in experiment [3], in experiment [4] and in experiment [6] was “inactive” in each case. In experiment [5], the activity change, negative = inhibition is 4.65% (inactive). Besides, the max response amounted to 11.9% in experiment [5] (setting [7]) and 16.6% in experiment [5] (setting [8]).
